Measurements taken from PubChem BioAssay AID588590 (National Center for Advancing Translational Sciences (NCATS), 2011).
Hit rate of the full screen: of about 390,000 compounds, about 4,000 (1%) were called active. Entries that show only a call come without a potency. Not shown: some 7% with an inconclusive outcome. Calls come from the whole dose curve; as a rule, active = well fitted inhibition curve with a large enough effect; inconclusive = small, poorly fitted or top-dose-only effect, or another doubt; inactive = no such curve, though single readings can be large or run the other way. The sample as a whole holds a higher share of actives than the screen did.

Molecular target: DNA polymerase iota (Homo sapiens) (UniProt Q9UNA4)
Sequence (Q9UNA4 whole entry, looked up): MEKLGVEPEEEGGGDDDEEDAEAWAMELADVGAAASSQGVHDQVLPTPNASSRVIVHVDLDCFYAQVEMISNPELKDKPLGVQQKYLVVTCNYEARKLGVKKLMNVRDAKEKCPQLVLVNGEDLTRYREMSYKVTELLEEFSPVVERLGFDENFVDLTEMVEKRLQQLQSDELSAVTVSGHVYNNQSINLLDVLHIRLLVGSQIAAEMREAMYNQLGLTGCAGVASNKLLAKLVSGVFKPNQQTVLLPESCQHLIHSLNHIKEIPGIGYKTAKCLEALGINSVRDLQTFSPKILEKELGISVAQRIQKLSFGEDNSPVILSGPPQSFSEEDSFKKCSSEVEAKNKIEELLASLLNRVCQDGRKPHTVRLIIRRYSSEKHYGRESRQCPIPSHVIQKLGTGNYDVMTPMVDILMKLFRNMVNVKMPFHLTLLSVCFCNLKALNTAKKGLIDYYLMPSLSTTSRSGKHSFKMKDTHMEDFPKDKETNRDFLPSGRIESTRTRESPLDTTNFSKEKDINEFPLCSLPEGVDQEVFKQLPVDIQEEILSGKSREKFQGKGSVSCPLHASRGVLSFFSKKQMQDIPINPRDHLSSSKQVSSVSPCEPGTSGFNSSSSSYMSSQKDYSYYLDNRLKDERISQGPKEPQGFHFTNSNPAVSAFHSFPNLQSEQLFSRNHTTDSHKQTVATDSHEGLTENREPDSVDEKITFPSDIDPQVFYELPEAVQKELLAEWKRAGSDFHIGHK
Experiment: qHTS for Inhibitors of Polymerase Iota
Conditions: Pol iota fluorescent replication assay, 10 min; series mostly up to 115 µM
Method in brief: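 Fluorescent replication assay read twice, at 0 min and 10 min after adding 50 nM (final) substrate. Enzyme (10 nM) and compounds were first incubated 15 min at room temperature; enzyme-free buffer wells were negative controls.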
Potency is the fitted concentration of half-maximal effect.

SMILES	Potency
O=C(Cc1ccccc1)Nc1sc2c(c1C(=O)Nc1ccc(Br)cc1)CCC2	inactive
COc1cccc(C(=O)NC2=NC(c3ccc(N(C)C)cc3)CC(=O)N2)c1 (stereo not given)	inactive
Cc1ccc(CCNC(=O)c2ccc3c(c2)N(Cc2cc(C)ccc2C)C(=O)c2ccccc2S3=O)cc1 (stereo not given)	inactive
COC(=O)c1ccc(NC(=O)c2cnn(-c3ccc(Cl)cc3)c2C2CCN(C(=O)OC(C)(C)C)CC2)cc1	89.1 µM (active)
COc1ccccc1Nc1cc(C(=O)NCCCN(C)C2CCCCC2)c2ccccc2n1	inactive
COc1cccc(NC(=O)c2ccc3nc(CCc4ccccc4)oc3c2)c1	inactive
COc1ccc(CCN2C(=O)c3oc4cc(C)cc(C)c4c(=O)c3C2c2ccccc2F)cc1OC (stereo not given)	inactive
CN1CCOC1c1ccc(C2OCCN2C)cc1 (stereo not given)	20 µM (active)
O=C(COC(=O)/C=C/c1cccc(Cl)c1)NCCc1ccccc1	inactive
C=C1c2c(Cl)ccc(O)c2C(O)=C2C(=O)[C@]3(O)C(O)=C(C(N)=O)C(=O)[C@@H](N(C)C)[C@@H]3[C@@H](O)C12 (stereo not given in full)	2.51 µM (active)
Cc1ccc(-c2ccnc3[nH]n(-c4ccccc4)c(=O)c23)cc1	inactive
CCN1CCN(C(c2ccc(C)cc2)c2c(O)cc(C)n(Cc3ccco3)c2=O)CC1 (stereo not given)	inactive
CCOc1ccc(NC(=O)c2ncoc2-c2ccco2)cc1	inactive
O=C(O)c1ccc2c(=O)n3c(nc2c1)/C(=C/c1ccc(Cl)c([N+](=O)[O-])c1)CC3	inactive
O=C(COc1ccc(Cl)cc1)Nc1ccc(-c2nc3cc(Cl)ccc3o2)c(O)c1	inactive
COc1cccc(CNC(=O)c2ccc3c(Cl)c4c(nc3c2)CCCC4)c1	89.1 µM (active)
O=C1CC(c2ccccc2)CC2=C1C(c1ccco1)n1nc(C(F)(F)F)nc1N2 (stereo not given)	inactive
Cc1nc(N2CCOCC2)sc1C(=O)NN	7.08 µM (active)
N#Cc1ccsc1NC(=O)CN1CCCCC1	inactive
COc1ccc(CCNC(=O)c2ccc3c(c2)sc2nc(-c4ccc(C)cc4)cn23)cc1OC	inactive
CC(=O)Nc1ccc(NC(=O)C2CCCN(S(=O)(=O)c3ccc4c(c3)CCCC(=O)N4)C2)cc1 (stereo not given)	inactive
COc1ccccc1OC(C)C(=O)Nc1ccc(S(=O)(=O)Nc2nccs2)cc1 (stereo not given)	inactive
CCCCN(C)c1nnc(NC(=O)Nc2ccc(Br)c(C)c2)s1	inactive
COC(=O)COc1ccc2c(c1C)O/C(=C\c1ccco1)C2=O	89.1 µM (active)
CCOC(=O)C1CCC(CN(Cc2ccc(OC)cc2)S(=O)(=O)c2ccc(F)c(C(=O)Nc3cc(C)ccc3C)c2)CC1 (stereo not given)	inactive
COc1cccc(CNC(=O)c2n[nH]c3ccccc23)c1	inactive
CC1(C)CCc2cc(S(=O)(=O)N3CCN(c4nc(-c5cccs5)nc5ccccc45)CC3)ccc2O1	inactive
O=C(NCc1ccco1)c1nc2ncccn2n1	inactive

SMILES	Potency
O=C(c1ccc2c(c1)N(Cc1ccccc1)C(=O)c1ccccc1S2(=O)=O)N1CCCC1	inactive
COC(=O)c1ccc(NC(=O)c2cccc3c2C(=O)N(C2CCCCC2)C3)cc1	inactive
CC1(C)C=Cc2c(ccc(C(=O)/C=C/c3ccccc3)c2O)O1	inactive
CCOC(=O)N1CCc2c(sc3c2c(=O)n(-c2ccc(CC)cc2)c(=O)n3C)C1	inactive
O=C(N/N=C/c1ccco1)c1ccc(C(=O)N/N=C/c2ccco2)o1	50.1 µM (active)
CCOc1ccc(Nc2oc(/C=C/c3ccc(F)cc3)nc2C#N)cc1	inactive
Cc1cc(-c2n[nH]c(=S)n2-c2ccc(C)c(C)c2)no1	inactive
NC(=O)Nc1ccc(/C=C/c2ccnc3ccccc23)cc1	inactive
CC(=O)c1ccc(S(=O)(=O)Nc2ccc(-c3ccc4nncn4n3)cc2)cc1	50.1 µM (active)
CSC1=N/C(=C\C=C\c2cccs2)C(=O)S1	15.8 µM (active)
CC(CNC(=O)c1ccc(N)cc1)NC(=O)c1ccc(N)cc1 (stereo not given)	inactive
CCn1cc(C(=O)N2CCN(c3cc(C)ccc3C)CC2)c(=O)c2cc(S(=O)(=O)N(C)C3CCCCC3)ccc21	inactive
CCc1nnc(SCc2c(F)cccc2Cl)c2cc3sccc3n12	inactive
O=C(NCCc1csc(-c2ccc(C(F)(F)F)cc2)n1)C(=O)Nc1ccc(F)c(Cl)c1	inactive
Cc1ccc(N2C(=O)S/C(=C/c3cn(C)c4ccccc34)C2=O)cc1	inactive
Cc1ccc(C)c(S(=O)(=O)c2nnn3c2nc(N2CCOCC2)c2sccc23)c1	inactive
CCOc1ccccc1NC(=O)CCn1cnnn1	inactive
COC(=O)c1ccc(C(NC(=O)OCc2ccccc2)/C(C)=C/[C@@H](C)C(=O)NCc2ccc(OC)c(OC)c2)cc1 (stereo not given in full)	inactive
COc1ccc(NC(=O)c2ccco2)cc1NC(=O)c1ccc(C#N)cc1F	inactive
CCc1nc2cccnc2n1-c1ccc(C(=O)O)cc1	25.1 µM (active)
COc1ccc(/C=C/c2ccnc3ccccc23)cc1OC	inactive
Cc1ccc(NC(=O)c2cc(S(=O)(=O)NCCC3=CCCCC3)ccc2F)cc1C	inactive
CCOc1ccc(S(=O)(=O)Nc2ccc3oc4c(c3c2)CC(C)CC4)cc1 (stereo not given)	inactive
O=C(Nc1ccccc1Cl)N1CCC(CN2CCCC2)CC1	inactive
CCc1nn(CC(=O)Nc2cccc(C)c2C)c(=O)c2cc3sccc3n12	inactive
O=C(COC(=O)c1ccccc1C(=O)N1CCN(c2ccccc2)CC1)NCc1ccccc1	inactive
S=c1[nH]nc(-c2ccco2)n1/N=C/c1ccc(Br)s1	inactive
